Measured values published in PubChem BioAssay (NCI).
Compounds without any hit were thinned out: in the full panel of roughly 83,000, 20% have a hit.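 Single-dose data. Exposure time 48 hours. Values below 10 considered active.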 Active and inactive are the calls of the source.

Test system: CAKI-1 renal
Test: NCI-60 one-dose screen, 48 h (100 = growth as untreated, 0 = no growth, -100 = all killed)
Conditions: 10 µM
Description: Growth inhibition of the CAKI-1 human tumor cell line is measured as a screen for anti-cancer activity. Cells are grown in 96 well plates and exposed to the test compound for 48 hours. Compounds are tested at a single concentration, which is 10^-5 M for most compounds. The reported endpoint is percent growth (GI% or GIPRCNT), where numbers from 0 - 100% represent growth inhibition, and numbers from -100% - 0 represent cell death. For example, a value of 40 represents 60% growth inhibition. A value of 0 means no net growth occurred over the course of the experiment. A value of -40 indicates 40% of cells at the beginning of the experiment died by the end of the experiment. A value of -100 means all cells are dead at the end of the experiment.
NCI-60 Human Tumor Cell Lines Screen was performed using the standard one-dose NCI protocol, which is described in more detail at https://dtp.cancer.gov/discovery_development/nci-60/default.htm.
Compounds with GIPRCNT values below 10 were considered active. Activity score was based on GIPRCNT using the following formula: […]
Score is 0 for GIPRCNT values of 100 or above, 50 for GIPRCNT values of 0, and 100 for GIPRCNT values of -100.

**Q.** For Nc1nc(Cn2c(-c3nonc3N)nc3ccccc32)nc(N2CCCCC2)n1, which growth is on record?
**A.** 85.8% (inactive)

**Q.** With O=C(c1ccccc1)N(C(=O)c1ccccc1)N1CCCC1 as the compound, how does the growth read?
**A.** 91.1% (inactive)

**Q.** For O=C1/C(=C/c2ccc([N+](=O)[O-])s2)Oc2cc(Cl)ccc21, which growth is on record?
**A.** 52.8% (inactive)

**Q.** For C=CCN(CC=C)C(=O)[C@H](CC)[C@@H]1CC[C@@H](C)[C@@H]([C@H](C)[C@@H](O)[C@@H](C)C(=O)[C@H](CC)C2O[C@]3(C=CC(=O)[C@]4(CC[C@@](C)([C@H]5CC[C@](O)(CC)[C@H](C)O5)O4)O3)[C@H](C)C[C@@H]2C)O1 (stereo not given in full), which growth is on record?
**A.** 13.7% (inactive)

**Q.** Which growth does the source give for CCc1ccc(C2=NN(c3ccc(S(C)(=O)=O)cc3)C(=O)CC2)cc1 here?
**A.** 16.7% (inactive)

**Q.** How did the growth turn out when COc1cc2c(cc1NC(=O)C(F)(F)F)-c1ccc(NC(=O)C(F)(F)F)cc1C2 was run?
**A.** 96.9% (inactive)

**Q.** With O=C(CCC(C(=O)c1ccccc1)c1ccccc1)c1ccccc1 (stereo not given) as the compound, how does the growth read?
**A.** 52% (inactive)

**Q.** With Cc1cc(=O)n2nnc3cc(C(F)(F)F)ccc3n12 as the compound, how does the growth read?
**A.** 113% (inactive)

**Q.** Brc1ccc2c(c1)-c1ccccc1C1=NCCN12 was tested. Which growth did it give?
**A.** -5.84% (active)

**Q.** Which growth does the source give for CC(=O)Nc1ccc(CC[C@H]2CCC/C=C/[C@@H]3C[C@H](O)C[C@H]3[C@H](O)/C=C/C(=O)O2)cc1 here?
**A.** 16% (inactive)

**Q.** How did the growth turn out when CCOC(=O)CC(S(=O)(=O)c1ccccc1)S(=O)(=O)c1ccccc1 was run?
**A.** 90.1% (inactive)

**Q.** How did the growth turn out when CCCN(CCC)C(=O)[C@H](CC)[C@@H]1CC[C@@H](C)[C@@H]([C@H](C)[C@@H](O)[C@@H](C)C(=O)[C@H](CC)C2O[C@]3(C=C[C@@H](O)[C@]4(CC[C@@](C)([C@H]5CC[C@](O)(CC)[C@H](C)O5)O4)O3)[C@H](C)C[C@@H]2C)O1 (stereo not given in full) was run?
**A.** -8.15% (active)

**Q.** For COc1cc(N)c2ncccc2c1SC, which growth is on record?
**A.** 99.2% (inactive)

**Q.** How did the growth turn out when CSc1ccc(-c2cc(-c3ccc(NC(=O)CCCN4CCCC4)cc3)nc(-c3ccc(NC(=O)CCCN4CCCC4)cc3)c2)cc1 was run?
**A.** 83.6% (inactive)

**Q.** COc1ccc(-c2cc(-c3ccc(OC)c(OC)c3)nc(SCCCC(=O)NO)n2)cc1 was tested. Which growth did it give?
**A.** -29.2% (active)

**Q.** With O=C(COc1cccc(/C=C2\CSc3ccccc3C2=O)c1)c1ccc(Cl)cc1 as the compound, how does the growth read?
**A.** -65.2% (active)

**Q.** Which growth does the source give for Cc1ccc(/C=C/C(=O)C(=O)/C=C/c2ccc(C)cc2)cc1 here?
**A.** 94.8% (inactive)

**Q.** How did the growth turn out when CN1CCc2c(sc3nc4n(-c5ccc(Cl)cc5)cnn4c(=O)c23)C1 was run?
**A.** 97.4% (inactive)

**Q.** Which growth does the source give for C[C@@H](O)[C@H]1C(=O)N2C(C(=O)O)=C(SC3CN[C@H](C(=O)N(C)C)C3)[C@H](C)[C@H]12 (stereo not given in full) here?
**A.** 95.2% (inactive)

**Q.** Which growth does the source give for O=C(CCn1cnc2c(cc(-c3ccccc3)n2-c2ccccc2)c1=O)Nc1ccc(F)cc1 here?
**A.** 97.1% (inactive)

**Q.** O=C1CSC(=S)N1/N=C/c1ccc(Cl)s1 was tested. Which growth did it give?
**A.** 100% (inactive)

**Q.** With CCCCCCCCCCCCCCCCCC[n+]1ccc2c(C)c3c(c(C)c2c1)c1cc(O)ccc1n3CC as the compound, how does the growth read?
**A.** 71.1% (inactive)

**Q.** CCCCC/C=C/C/C=C/CCCCCCCC1=NC(C)(C)CN1C(C)C was tested. Which growth did it give?
**A.** 26.9% (inactive)

**Q.** C[C@]12CC[C@@H]3c4ccc(O)cc4CC[C@H]3[C@@H]1CC[C@@H]2NS(=O)(=O)c1ccc(C(F)(F)F)cc1 was tested. Which growth did it give?
**A.** 38.6% (inactive)

**Q.** For CC(C)N(CCOc1cccc(-c2nc3sccn3c2-c2ccnc(S(C)(=O)=O)n2)c1)C(C)C, which growth is on record?
**A.** 93.3% (inactive)

**Q.** With O=C(N/N=C/c1ccc([N+](=O)[O-])cc1)c1ccccc1Nc1cccc(C(F)(F)F)c1 as the compound, how does the growth read?
**A.** 76.9% (inactive)

**Q.** Which growth does the source give for CC[C@H]1OC(=O)[C@H](C)[C@@H](O[C@H]2C[C@@](C)(OC)[C@@H](O)[C@H](C)O2)[C@H](C)[C@@H](O[C@@H]2O[C@H](C)C[C@H](N(C)C)[C@H]2O)[C@](C)(OC)C/C(C)=C2/O[C@@]1(C)C=C2C here?
**A.** 21.7% (inactive)

**Q.** How did the growth turn out when Cn1c2ccccc2c2c3[nH][nH]c(=O)c3c3c4ccccc4[nH]c3c21 was run?
**A.** 60.2% (inactive)

**Q.** Nc1nc(N)c(N)c(Nc2ccc(CCO)cc2)n1 was tested. Which growth did it give?
**A.** 100% (inactive)

**Q.** How did the growth turn out when CN1CCc2c(sc3nc4n(-c5ccc(Cl)cc5)c(=O)[nH]n4c(=O)c23)C1 was run?
**A.** 93.1% (inactive)

**Q.** Which growth does the source give for Cc1ccc(-n2c(C)nn3c(=O)c4c5c(sc4nc23)CN(C)CC5)cc1 here?
**A.** 88.5% (inactive)

**Q.** For O=C(Nc1ccccc1)Nc1ncnc2c1ncn2-c1ccccc1, which growth is on record?
**A.** 82.5% (inactive)

**Q.** With CC(=O)/C(=C/c1ccc(Br)cc1)C(=O)c1ccccc1 as the compound, how does the growth read?
**A.** 80.2% (inactive)

**Q.** For CCOc1ccccc1/C=N/N1CCCCCC1, which growth is on record?
**A.** 85.7% (inactive)

**Q.** For COc1ccc(-c2cc(-c3ccc(Cl)cc3)nc(SCCCC(=O)NO)n2)cc1, which growth is on record?
**A.** -0.0585% (active)

**Q.** For COc1ccc(/C(C#N)=C/c2cccc(OC)c2OC)cc1, which growth is on record?
**A.** 74.7% (inactive)

**Q.** With COc1cc2cc(Oc3ccc(NC(=O)Nc4ccc(Cl)c(Cl)c4)cc3)c(C)nc2cc1OC as the compound, how does the growth read?
**A.** 21.7% (inactive)

**Q.** Which growth does the source give for CCCc1nc(C(C)(C)O)c(C(=O)O)n1Cc1ccc(-c2ccccc2-c2nn[nH]n2)cc1 here?
**A.** 92.6% (inactive)

**Q.** For IC(I)I, which growth is on record?
**A.** 103% (inactive)

**Q.** With COc1ccc(/C=C2\CCCC3=C2NC(N)=NC3c2ccc(OC)c(OC)c2)cc1OC (stereo not given) as the compound, how does the growth read?
**A.** 55.9% (inactive)
